Key:
[1] = molecular target: MAP/microtubule affinity-regulating kinase 3 (Homo sapiens) (UniProt P27448); details: at 1 µM;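 note: reported values are averaged percent inhibition of MARK3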
[2] = molecular target: T1, MAP/microtubule affinity-regulating kinase 4 (Homo sapiens) (UniProt Q96L34); details: at 0.1 µM
T1 sequence (whole entry): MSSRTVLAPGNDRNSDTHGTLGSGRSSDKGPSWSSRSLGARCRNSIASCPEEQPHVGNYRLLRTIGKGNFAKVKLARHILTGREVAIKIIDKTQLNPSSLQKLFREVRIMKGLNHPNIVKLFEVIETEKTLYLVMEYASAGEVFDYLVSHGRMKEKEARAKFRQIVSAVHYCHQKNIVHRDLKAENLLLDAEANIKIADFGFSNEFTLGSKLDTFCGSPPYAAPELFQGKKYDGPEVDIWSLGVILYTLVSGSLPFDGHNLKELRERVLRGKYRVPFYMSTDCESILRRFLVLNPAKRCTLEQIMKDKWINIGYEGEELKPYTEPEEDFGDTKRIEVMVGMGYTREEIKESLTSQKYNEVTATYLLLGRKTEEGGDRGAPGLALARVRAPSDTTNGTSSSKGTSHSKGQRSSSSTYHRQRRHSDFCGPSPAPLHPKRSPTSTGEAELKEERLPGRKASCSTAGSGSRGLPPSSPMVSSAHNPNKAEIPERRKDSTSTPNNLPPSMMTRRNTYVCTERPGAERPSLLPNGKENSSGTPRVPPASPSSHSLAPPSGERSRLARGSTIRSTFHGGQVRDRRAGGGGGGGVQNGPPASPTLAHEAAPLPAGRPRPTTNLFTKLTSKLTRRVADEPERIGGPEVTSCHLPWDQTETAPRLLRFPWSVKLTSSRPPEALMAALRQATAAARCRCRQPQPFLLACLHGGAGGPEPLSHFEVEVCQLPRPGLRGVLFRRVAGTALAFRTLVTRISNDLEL

[3] = molecular target: T1, MAP/microtubule affinity-regulating kinase 4 (Homo sapiens); details: at 1 µM
[4] = molecular target: Maternal embryonic leucine zipper kinase (Homo sapiens) (UniProt Q14680); details: at 0.1 µM
[5] = molecular target: Maternal embryonic leucine zipper kinase (Homo sapiens) (UniProt Q14680); details: at 1 µM
[6] = molecular target: MAP kinase-interacting serine/threonine-protein kinase 1 (Homo sapiens) (UniProt Q9BUB5); details: at 0.1 µM
[7] = molecular target: MAP kinase-interacting serine/threonine-protein kinase 1 (Homo sapiens) (UniProt Q9BUB5); details: at 1 µM
[8] = molecular target: MAP kinase-interacting serine/threonine-protein kinase 2 (Homo sapiens) (UniProt Q9HBH9); details: at 0.1 µM
[9] = molecular target: MAP kinase-interacting serine/threonine-protein kinase 2 (Homo sapiens) (UniProt Q9HBH9); details: at 1 µM
[10] = molecular target: Serine/threonine-protein kinase MARK2 (Homo sapiens) (UniProt Q7KZI7); details: at 0.1 µM;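 note: mean percent inhibition of PAR-1Balpha kinase activity, reported from the GSK PKIS screen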
Chain of Serine/threonine-protein kinase MARK2 (Homo sapiens) (Q7KZI7 whole entry): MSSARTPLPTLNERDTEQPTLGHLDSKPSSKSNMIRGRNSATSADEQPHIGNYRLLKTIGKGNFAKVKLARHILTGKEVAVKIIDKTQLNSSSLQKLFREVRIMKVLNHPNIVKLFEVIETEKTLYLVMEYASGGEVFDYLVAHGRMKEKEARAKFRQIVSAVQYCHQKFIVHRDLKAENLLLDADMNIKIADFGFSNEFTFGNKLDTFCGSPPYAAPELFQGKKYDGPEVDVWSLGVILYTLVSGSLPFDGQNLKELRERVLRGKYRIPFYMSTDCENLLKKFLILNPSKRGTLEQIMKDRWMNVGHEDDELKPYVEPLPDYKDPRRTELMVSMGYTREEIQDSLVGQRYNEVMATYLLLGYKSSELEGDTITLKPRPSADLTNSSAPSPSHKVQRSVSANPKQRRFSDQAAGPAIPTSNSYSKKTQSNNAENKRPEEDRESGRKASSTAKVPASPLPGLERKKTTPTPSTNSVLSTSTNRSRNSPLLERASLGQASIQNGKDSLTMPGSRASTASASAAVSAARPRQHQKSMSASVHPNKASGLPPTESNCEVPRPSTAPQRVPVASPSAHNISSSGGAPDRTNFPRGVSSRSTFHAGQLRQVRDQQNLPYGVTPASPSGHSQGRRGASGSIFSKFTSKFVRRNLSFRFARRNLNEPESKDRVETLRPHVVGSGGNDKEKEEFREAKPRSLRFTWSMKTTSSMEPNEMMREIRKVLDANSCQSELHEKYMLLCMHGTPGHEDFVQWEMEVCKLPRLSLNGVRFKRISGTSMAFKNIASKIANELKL

Chain of MAP kinase-interacting serine/threonine-protein kinase 2 (Homo sapiens) (Q9HBH9 whole entry, looked up): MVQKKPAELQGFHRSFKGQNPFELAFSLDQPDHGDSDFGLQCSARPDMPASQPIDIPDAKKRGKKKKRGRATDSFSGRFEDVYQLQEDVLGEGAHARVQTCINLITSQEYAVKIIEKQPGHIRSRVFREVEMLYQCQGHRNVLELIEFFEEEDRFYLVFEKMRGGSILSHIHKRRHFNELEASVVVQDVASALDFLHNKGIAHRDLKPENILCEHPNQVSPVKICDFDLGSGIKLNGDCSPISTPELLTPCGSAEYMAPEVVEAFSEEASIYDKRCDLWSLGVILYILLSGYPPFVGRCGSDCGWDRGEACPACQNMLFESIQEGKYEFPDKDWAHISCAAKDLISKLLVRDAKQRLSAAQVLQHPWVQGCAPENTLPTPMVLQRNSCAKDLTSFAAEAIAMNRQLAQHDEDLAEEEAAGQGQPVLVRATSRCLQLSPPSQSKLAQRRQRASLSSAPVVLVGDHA
Chain of MAP/microtubule affinity-regulating kinase 3 (Homo sapiens) (P27448 whole entry, looked up): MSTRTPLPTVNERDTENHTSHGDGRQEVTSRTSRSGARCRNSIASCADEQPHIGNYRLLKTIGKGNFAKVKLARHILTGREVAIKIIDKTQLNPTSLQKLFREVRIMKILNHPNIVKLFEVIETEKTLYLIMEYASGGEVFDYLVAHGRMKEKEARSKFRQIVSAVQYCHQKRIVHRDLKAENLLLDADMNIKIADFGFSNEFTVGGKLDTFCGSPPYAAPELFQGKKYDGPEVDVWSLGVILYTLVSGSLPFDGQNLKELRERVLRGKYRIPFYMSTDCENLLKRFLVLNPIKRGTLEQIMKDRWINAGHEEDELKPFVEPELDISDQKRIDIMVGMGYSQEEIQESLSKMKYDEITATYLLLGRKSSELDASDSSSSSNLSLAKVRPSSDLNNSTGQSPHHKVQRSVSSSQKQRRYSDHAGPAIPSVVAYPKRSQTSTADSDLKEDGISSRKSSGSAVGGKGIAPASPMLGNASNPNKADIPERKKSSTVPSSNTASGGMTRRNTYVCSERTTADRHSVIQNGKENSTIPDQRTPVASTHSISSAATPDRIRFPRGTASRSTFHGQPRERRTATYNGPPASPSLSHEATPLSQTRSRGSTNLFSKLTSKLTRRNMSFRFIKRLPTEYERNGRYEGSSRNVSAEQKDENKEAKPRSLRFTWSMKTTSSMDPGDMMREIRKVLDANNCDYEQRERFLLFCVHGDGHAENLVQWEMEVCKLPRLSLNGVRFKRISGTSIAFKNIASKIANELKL
Chain of Maternal embryonic leucine zipper kinase (Homo sapiens) (Q14680 whole entry, looked up): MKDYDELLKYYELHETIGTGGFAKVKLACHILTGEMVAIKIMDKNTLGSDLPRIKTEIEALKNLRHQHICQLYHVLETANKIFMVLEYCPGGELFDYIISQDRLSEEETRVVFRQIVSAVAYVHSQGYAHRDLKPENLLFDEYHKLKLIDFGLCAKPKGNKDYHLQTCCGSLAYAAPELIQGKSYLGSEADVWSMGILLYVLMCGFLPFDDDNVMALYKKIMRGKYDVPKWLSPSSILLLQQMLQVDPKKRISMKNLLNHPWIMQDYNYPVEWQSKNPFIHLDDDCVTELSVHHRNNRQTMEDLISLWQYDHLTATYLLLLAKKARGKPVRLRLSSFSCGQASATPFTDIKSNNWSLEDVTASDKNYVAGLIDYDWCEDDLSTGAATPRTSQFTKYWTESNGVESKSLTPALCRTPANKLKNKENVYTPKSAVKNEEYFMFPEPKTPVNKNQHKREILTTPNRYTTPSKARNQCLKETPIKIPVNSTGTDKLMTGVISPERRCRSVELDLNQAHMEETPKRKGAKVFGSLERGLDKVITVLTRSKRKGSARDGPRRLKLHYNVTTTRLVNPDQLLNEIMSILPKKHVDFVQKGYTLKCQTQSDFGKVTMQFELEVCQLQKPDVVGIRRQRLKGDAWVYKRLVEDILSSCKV
Chain of MAP kinase-interacting serine/threonine-protein kinase 1 (Homo sapiens) (Q9BUB5 whole entry, looked up): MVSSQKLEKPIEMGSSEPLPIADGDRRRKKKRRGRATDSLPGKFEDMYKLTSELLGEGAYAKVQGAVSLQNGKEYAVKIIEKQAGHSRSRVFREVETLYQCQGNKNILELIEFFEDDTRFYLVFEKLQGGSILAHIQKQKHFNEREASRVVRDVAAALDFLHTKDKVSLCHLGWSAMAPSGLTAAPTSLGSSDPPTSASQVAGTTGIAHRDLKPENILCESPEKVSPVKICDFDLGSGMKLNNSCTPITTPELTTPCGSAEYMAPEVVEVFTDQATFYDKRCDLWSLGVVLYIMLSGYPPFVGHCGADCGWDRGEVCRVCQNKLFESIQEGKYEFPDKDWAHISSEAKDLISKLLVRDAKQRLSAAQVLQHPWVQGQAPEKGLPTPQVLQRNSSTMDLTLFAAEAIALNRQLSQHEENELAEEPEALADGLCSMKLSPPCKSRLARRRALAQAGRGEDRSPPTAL

Row | SMILES | inhibition [1] | inhibition [2] | inhibition [3] | inhibition [4] | inhibition [5] | inhibition [6] | inhibition [7] | inhibition [8] | inhibition [9] | inhibition [10]
1 | CCNC(=O)O[C@H]1CN[C@H](C#Cc2cc3ncnc(Nc4ccc(OCc5cccc(F)c5)c(Cl)c4)c3s2)C1 | 2.72% | 0.88% | 1.97% | 4.18% | 4.99% | 2.75% | 4.73% | 0.73% | 5.72% | -0.45%
2 | CCn1c(-c2nonc2N)nc2c(C#CC(C)(C)O)nc(OC[C@H](N)c3ccccc3)cc21 | 35.4% | 1.25% | 18.4% | 17.7% | 82.1% | 1.77% | 2.97% | 3.54% | 2.92% | 1.39%
3 | COC(=O)Nc1nc2ccc(Oc3ccc(NC(=O)Nc4cccc(Cl)c4)cc3)cc2[nH]1 | -0.32% | -0.16% | 0.01% | 1.24% | -2.93% | 1.78% | 4.14% | -1.23% | 0.19% | -0.4%
4 | Nc1nc(-c2ccc(F)cc2)c(-c2ccc3ncccc3n2)s1 | 3.12% | 2.07% | 2.43% | 4.85% | 22.3% | 4.39% | 8.56% | 1.91% | 5.26% | 0.92%
5 | COc1ccc(-c2cc3c(N)ncnc3o2)cc1 | 4.01% | 0.16% | 1.62% | -3.33% | -1.79% | 0.35% | 2% | 0.74% | 4.21% | -0.22%
6 | O=C(Nc1n[nH]c2cc(-c3ccc(F)cc3)ccc12)C1CC1 | 4.76% | 2% | 3.26% | 4.84% | 8.01% | 4.85% | 25.8% | 1.37% | 7.23% | 1.15%
7 | CC(C)COC(=O)c1ccc2c(c1)/C(=C/Nc1ccc(S(N)(=O)=O)cc1)C(=O)N2 | 88.7% | 24.6% | 77.5% | 50.1% | 93.2% | -1.01% | 6.56% | 1.73% | 13.9% | 25.9%
8 | CC(=O)Nc1cccc(C#Cc2cncnc2Nc2ccc(OCc3cccc(F)c3)c(Cl)c2)c1 | 4.64% | 0.9% | 0.69% | 1.32% | 1.11% | 2.02% | 15.4% | 1.16% | 6.2% | -0.32%
9 | CN1CCC(n2cnc(-c3ccc(F)cc3)c2-c2ccnc(Nc3ccccc3)n2)CC1 | 2.89% | 0.39% | 0.51% | 1.63% | 3.22% | 1.8% | 11.4% | 1.79% | 4.18% | 0.89%
10 | COc1cccc(-c2c[nH]c3c(N/N=C/c4ccncc4)ncnc23)c1 | 11.8% | 1.97% | 7.5% | 0.82% | 4.88% | 15.4% | 57.1% | 11.8% | 51.1% | 0.99%
11 | COc1cc2ncn(-c3cc(OCc4ccccc4C(F)(F)F)c(C(=O)N(C)C)s3)c2cc1OC | 3.36% | -0.78% | 0.92% | 2.15% | 1.97% | 0.52% | 3.31% | -0.13% | 2.71% | -2.4%
12 | O=S(=O)(CCNCc1ccc(-c2ccc3ncnc(Nc4ccc(OCc5cccc(F)c5)c(Cl)c4)c3c2)o1)c1ccccc1 | 5.8% | 3.85% | 2.5% | 5.2% | 3.07% | 2.9% | 5.96% | 0.8% | 4.95% | 0.66%
13 | COc1ccc2c(-c3ccnc(Nc4cccc(OC(F)(F)F)c4)n3)cnn2n1 | 6.67% | 1.08% | 3.99% | 1.72% | 11.1% | 3.13% | 9.47% | 2.32% | 8.78% | -0.54%
14 | COc1ccc(CNC(=O)c2ccc(-c3cc(-c4nnc(C)o4)ccc3C)cc2)cc1 | 0.99% | 2.25% | 1.91% | 0.76% | 1.99% | 4.23% | 9.25% | 4.37% | 8.59% | 1.99%
15 | Nc1ncc(-c2cccc(S(N)(=O)=O)c2)c2scc(-c3ccc(F)c(Cl)c3)c12 | 5.19% | 3.07% | 5.58% | 5.13% | 2.9% | 3.42% | 4.48% | 1.7% | 6.22% | 0.24%
16 | COC(=O)Nc1nc2ccc(S(=O)(=O)c3ccc(NC(=O)Nc4cc(C(F)(F)F)ccc4F)cc3)cc2[nH]1 | 0.83% | 1.2% | 1.06% | 1.64% | 4.33% | 1.27% | 1.87% | 1% | 0.01% | -2.72%
17 | Fc1ccc(-c2nn3ncccc3c2-c2ccnc(Nc3ccc4c(c3)OCCO4)n2)cc1 | -0.42% | 2.21% | 2.65% | 3.62% | 9.58% | 3.01% | 4.06% | 0.58% | -0.01% | -1.3%

Row | SMILES | inhibition [1] | inhibition [2] | inhibition [3] | inhibition [4] | inhibition [5] | inhibition [6] | inhibition [7] | inhibition [8] | inhibition [9] | inhibition [10]
18 | COc1ccc(-c2nn3ncccc3c2-c2ccnc(Nc3ccc4c(c3)OCCO4)n2)cc1 | 1.83% | 1.34% | 0.93% | -1.54% | 2.58% | 0.71% | 0.14% | -0.13% | 1.25% | -1.35%
19 | NS(=O)(=O)c1ccc(Nc2ncc(-c3ccccc3)o2)cc1 | 12.2% | 2.7% | 10.9% | 1.52% | 0.94% | 4.26% | 21.3% | 3.92% | 18.9% | 2.35%
20 | c1ccc(-c2nc3n(c2-c2ccc4c(c2)OCO4)CCC3)nc1 | 4.15% | 1.03% | 2.7% | 2.58% | 4.77% | 1.71% | 3.75% | 0.98% | -0.19% | 2.71%
21 | Cc1cccc2c1NC(=O)/C2=N\Nc1ccc(S(N)(=O)=O)cc1 | 2.38% | 1.25% | 2.15% | 3.77% | 2.1% | 1.62% | 2.53% | 0.84% | 1.26% | 0.47%
22 | O=C(O[C@H]1CN[C@H](C#Cc2cc3ncnc(Nc4ccc(Cc5ccccc5)cc4)c3s2)C1)N1CCOCC1 | 2.78% | 1.7% | 0.44% | 0.46% | -1.31% | 2.67% | 7.67% | 9.26% | 48.1% | -0.11%
23 | CCN(CC)S(=O)(=O)c1ccc(OC)c(Nc2ncc(-c3ccccc3)o2)c1 | 18.7% | -1.02% | 0.8% | -0.34% | 7.01% | 1.28% | 5.6% | 1.51% | 2.53% | 0.71%
24 | COc1ccc(-c2oc3ncnc(N)c3c2-c2ccc(NC(=O)Nc3cc(C(F)(F)F)ccc3F)cc2)cc1 | 5.58% | 1.52% | 5.32% | 4.39% | -9.28% | 9.84% | 46.6% | 9.42% | 56.3% | 0.01%
25 | N#Cc1c(NC(=O)CN2CCOCC2)sc2c1CCCC2 | 5.29% | 1.24% | 1.29% | 3.07% | 1.6% | 3.42% | 6.68% | 1.2% | 6.58% | 1.3%
26 | COc1cc(N2CCN(C(C)C)CC2)ccc1Nc1nc(Nc2ccc(F)cc2C(N)=O)c2cc[nH]c2n1 | 67.4% | 4.23% | 37.8% | 18% | 78.3% | 0.9% | 1.83% | 1.81% | 8.99% | 5.75%
27 | CS(=O)(=O)CCNCc1ccc(-c2ccc3ncnc(Nc4ccc(OCc5ccccc5)c(C(F)(F)F)c4)c3c2)o1 | 4.16% | 2.86% | 3.74% | 2.98% | 2.19% | 2.1% | 3.92% | -0.02% | 4.64% | 0.21%
28 | CCCN1CCC(c2ccc(Nc3nc(Nc4cc(F)ccc4C(N)=O)c4cc[nH]c4n3)c(OC)c2)CC1 | 66.6% | 7.27% | 42.6% | 21.7% | 78.7% | 5.57% | 10.7% | 3.26% | 7.76% | 7.99%
29 | Fc1cccc(COc2ccc(Nc3ncnc4sc(-c5ccco5)cc34)cc2Cl)c1 | 4.54% | 2.34% | 3.94% | 5.07% | 1.45% | 1.99% | 10.1% | -0.22% | 15.1% | 1.08%
30 | CNC(=O)c1cc(-c2ccc(F)cc2)cc(-c2ccc(S(=O)(=O)N3CCCC3)cc2)c1N | 2.91% | 0.61% | 1.19% | 4.19% | 3.17% | 0.63% | 0.76% | -0.84% | -0.59% | 2.35%
31 | CN(C)CCOc1ccc(-c2nc(-c3ccncc3)c(-c3ccc4c(c3)CC/C4=N\O)[nH]2)cc1 | 4.44% | 0.44% | 2.12% | 1.61% | 3.61% | 1.3% | 7.41% | 1.42% | 5.3% | 1.34%
32 | CS(=O)(=O)CCNCc1coc(-c2ccc3ncnc(Nc4ccc(OCc5ccccc5)cc4)c3c2)c1 | 3.7% | 1.75% | 1.07% | 3.52% | 6.96% | 3.46% | 9.67% | 3.42% | 14.1% | -0.55%
33 | COc1cccc(-n2ncc3c(N/N=C/c4ccc(F)cc4)ncnc32)c1 | 6.87% | 1.23% | 2.4% | 2.6% | 5.51% | 4.58% | 17.5% | 4.13% | 13.3% | 1.91%

From ChEMBL document CHEMBL1961873, “Compounds: GSK PKIS; Assays: Nanosyn kinase panel” (2012)
